Data taken from the supplement of paper PMC7366291.
Structures can show the parent of a compound that is named as a salt. ± gives the standard deviation or the standard deviation of the averaged measurements.

Tests used:
Conditions in all cases: 25 µM; exposure: 24-48 hpf
[1] = system: Danio rerio Tg(wt1b:EGFP) embryo, pronephros; assay: glomerular separation, fold change vs DMSO control; higher = glomeruli further apart (abnormal)
In short: (§1)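 Features are reported as fold changes against the mean of same-day DMSO-treated embryos. Before that, values more than 2 SD away from the feature mean were excluded. The embryos, dechorionated Tg(wt1b:EGFP) zebrafish, had been exposed from 24 to 48 hpf at 28.5°C to 25 μM compound in 0.5% DMSO in HEPES-buffered E3 with 0.003% PTU, and distances and angles came from 16 manually set points on maximum projections of dorsal pronephros images in Fiji.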

[2] = system: Danio rerio Tg(wt1b:EGFP) embryo, pronephros; assay: glomerular width (mean of left and right), fold change vs DMSO control; higher = wider glomerulus
In short: as §1

[3] = system: Danio rerio Tg(wt1b:EGFP) embryo, pronephros; assay: fraction of imaged embryos annotated as normal kidney; higher = less nephrotoxic; extreme values may be limits of the assay
In short: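 The read-out is the proportion of embryos in each treatment manually annotated as normal-kidney. Exposure ran from 24 to 48 hpf at 28.5°C in 12-well plates, using dechorionated Tg(wt1b:EGFP) zebrafish embryos in 5 mM HEPES-buffered E3 with 0.003% PTU, 0.5% DMSO and 25 μM compound. For imaging, larvae were anaesthetised with tricaine, positioned dorsally in agarose-filled 96-well plates and captured by widefield fluorescence (470 nm, 10 z-slices), with scoring done on maximum projections.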

[4] = system: Danio rerio Tg(wt1b:EGFP) embryo, pronephros; assay: pronephric angle neck segment to proximal convoluted tubule (mean of left and right), fold change vs DMSO control; higher = larger pronephric angle
In short: as §1

Row | Compound | glomerular separation [1] | glomerular width [2] | fraction of imaged embryos annotated as normal kidney [3] | pronephric angle neck segment [4]
1 | CCN1CCCC(OC(=O)C(c2ccccc2)c2ccccc2)C1 (centres undefined) [Piperidolate hydrochloride] | 0.836 ± 0.28 | 0.997 ± 0.01 | 0.75 | 0.98 ± 0.016
2 | CCc1cccc2c3c([nH]c12)C(CC)(CC(=O)O)OCC3 (centres undefined) [Etodolac] | 1.66 ± 0.82 | 0.954 ± 0.025 | 0.636 | 1.13 ± 0.055
3 | O=C(O)c1cc(-c2ccc(F)cc2F)ccc1O [Diflunisal] | 4.51 ± 2.5 | 0.881 ± 0.022 | 0.0833 | 1.69 ± 0.17
4 | C#C[C@]1(O)CC[C@H]2[C@@H]3CCC4=CCCC[C@@H]4[C@H]3CC[C@@]21C [Lynestrenol] | 0.801 ± 0.38 | 0.994 ± 0.054 | 0.917 | 1.02 ± 0.051
5 | Nc1ccc(/N=N/c2ccccc2)c(N)n1 [Phenazopyridine hydrochloride] | 1.27 ± 0.52 | 0.979 ± 0.025 | 0.583 | 1.101 ± 0.01
6 | Cn1c(=O)c2c(ncn2C)n(C)c1=O [Caffeine] | 0.852 ± 0.19 | 0.921 ± 0.018 | 0.9 | 1.05 ± 0.099
7 | CCN(CC)CCNC(=O)COc1ccc(OC)cc1 [Mefexamide hydrochloride] | 1.52 ± 0.84 | 0.916 ± 0.021 | 0.833 | 1.07 ± 0.086
8 | O=C(CCCCCCC(=O)Nc1ccccc1)NO [Vorinostat] | 1.25 ± 0.51 | 0.947 ± 0.056 | 0.667 | 1 ± 0.053
9 | CC1=C(/C=C/C(C)=C/C=C/C(C)=C/C(=O)O)C(C)(C)CCC1 [Retinoic acid] | 3.15 ± 1.8 | 0.639 ± 0.044 | 0 | 1.67 ± 0.033
10 | O=C1CN2Cc3c(ccc(Cl)c3Cl)N=C2N1 [Anagrelide] | 1.1 ± 0.67 | 0.932 ± 0.098 | 0.917 | 0.988 ± 0.027
11 | Clc1cccc(Cl)c1NC1=NCCN1 [Clonidine hydrochloride] | 0.954 ± 0.35 | 1.001 ± 0.0053 | 0.583 | 0.96 ± 0.067
12 | Cc1cc(/C=C/c2ccc3cc(N(C)C)ccc3[n+]2C)c(C)n1-c1ccccc1 [Pyrvinium pamoate] | 1.12 ± 0.41 | 0.975 ± 0.021 | 0.833 | 1.02 ± 0.034
13 | CC(=O)Oc1cccc2c1C(=O)c1c(OC(C)=O)cc(C(=O)O)cc1C2=O [Diacerein] | 0.691 ± 0.2 | 1.1 ± 0.046 | 0.833 | 1.02 ± 0.021
14 | CC(N)C12CC3CC(CC(C3)C1)C2 (centres undefined) [Rimantadine Hydrochloride] | 0.846 ± 0.35 | 0.967 ± 0.064 | 0.917 | 1.04 ± 0.04
15 | CC(C)[N+](C)(CCOC(=O)C1c2ccccc2Oc2ccccc21)C(C)C [Propantheline bromide] | 1.29 ± 0.47 | 0.966 ± 0.062 | 0.667 | 0.942 ± 0.01
16 | COc1ccccc1OCC(O)CO (centres undefined) [Guaifenesin] | 1.21 ± 0.52 | 0.929 ± 0.12 | 0.917 | 1.07 ± 0.035
17 | CCS(=O)(=O)CCn1c([N+](=O)[O-])cnc1C [Tinidazole] | 0.882 ± 0.35 | 1.04 ± 0.036 | 0.833 | 1.02 ± 0.037
18 | CCN(CC)C(=O)c1ccc(O)c(OC)c1 [Ethamivan] | 1.08 ± 0.29 | 1.1 ± 0.019 | 0.818 | 1.019 ± 0.0025
19 | CNCCCN1c2ccccc2CCc2ccccc21 [Desipramine hydrochloride] | 0.966 ± 0.26 | 0.996 ± 0.032 | 0.833 | 1 ± 0.047

Row | Compound | glomerular separation [1] | glomerular width [2] | fraction of imaged embryos annotated as normal kidney [3] | pronephric angle neck segment [4]
20 | O=C(CCCCC(=O)Nc1c(I)cc(I)c(C(=O)O)c1I)Nc1c(I)cc(I)c(C(=O)O)c1I [Iodipamide] | 0.857 ± 0.54 | 1.05 ± 0.076 | 0.75 | 1.0067 ± 0.00076
21 | CCOC(=O)O[C@]1(C(=O)OCCl)CC[C@H]2[C@@H]3CCC4=CC(=O)C=C[C@]4(C)[C@H]3[C@@H](O)C[C@@]21C [Loteprednol etabonate] | 1.27 ± 0.56 | 0.884 ± 0.029 | 0.833 | 1.09 ± 0.042
22 | COc1ccc(C(Cl)=C(c2ccc(OC)cc2)c2ccc(OC)cc2)cc1 [Chlorotrianisene] | 0.709 ± 0.16 | 1.028 ± 0.007 | 1 | 0.953 ± 0.013
23 | CC1CNc2c(cccc2S(=O)(=O)N[C@@H](CCCNC(=N)N)C(=O)N2CC[C@@H](C)C[C@@H]2C(=O)O)C1 (some centres undefined) [Argatroban] | 1.4 ± 1 | 0.949 ± 0.041 | 0.909 | 0.997 ± 0.04
24 | Nc1ccc(O)c(C(=O)O)c1 [Mesalamine] | 1.23 ± 0.36 | 0.956 ± 0.032 | 0.917 | 0.971 ± 0.018
25 | C[C@@H]1CCC[C@H](C)N1NC(=O)c1ccc(Cl)c(S(N)(=O)=O)c1 [Clopamide] | 0.881 ± 0.2 | 1.01 ± 0.02 | 0.917 | 0.98 ± 0.051
26 | NC(=O)OCC(O)COc1ccc(Cl)cc1 (centres undefined) [Chlorphensin carbamate] | 0.973 ± 0.47 | 0.982 ± 0.071 | 0.833 | 1.12 ± 0.099
27 | CN(C)CCC=C1c2ccccc2CCc2ccccc21 [Amitryptiline hydrochloride] | 1.3 ± 0.62 | 0.973 ± 0.14 | 0.917 | 1.02 ± 0.072
28 | CCN(CC)C(=O)/C(C#N)=C/c1cc(O)c(O)c([N+](=O)[O-])c1 [Entacapone] | 1.88 ± 1.4 | 0.938 ± 0.17 | 0.583 | 1.28 ± 0.14
29 | CCn1cc(C(=O)O)c(=O)c2cnc(N3CCNCC3)nc21 [Pipemidic acid] | 0.919 ± 0.32 | 1.05 ± 0.013 | 0.75 | 0.9737 ± 0.0064
30 | CC1CS(=O)(=O)CCN1/N=C/c1ccc([N+](=O)[O-])o1 (centres undefined) [Nifurtimox] | 0.837 ± 0.36 | 0.986 ± 0.038 | 0.917 | 0.938 ± 0.045
31 | Cc1onc(-c2c(F)cccc2Cl)c1C(=O)N[C@@H]1C(=O)N2[C@@H]1SC(C)(C)[C@@H]2C(=O)O [Flucloxacillin sodium] | 1.05 ± 0.33 | 0.989 ± 0.024 | 0.833 | 0.958 ± 0.025
32 | COc1cc(C(=O)N2CCOCC2)cc(OC)c1OC [Trimetozine] | 1.03 ± 0.47 | 0.984 ± 0.065 | 0.917 | 1.01 ± 0.06
33 | CN1CCN(c2c(F)cc3c(=O)c(C(=O)O)cn4c3c2SCC4)CC1 [Rufloxacin] | 0.835 ± 0.21 | 0.9236 ± 0.0089 | 1 | 0.986 ± 0.027
34 | CC1(C)S[C@@H]2[C@H](NC(=O)[C@H](C(=O)O)c3ccsc3)C(=O)N2[C@H]1C(=O)O [Ticarcillin sodium] | 0.953 ± 0.36 | 1.01 ± 0.048 | 0.8 | 1.006 ± 0.0094
35 | COc1cc(NS(=O)(=O)c2ccc(N)cc2)ncn1 [Sulfamonomethoxine] | 0.898 ± 0.44 | 0.946 ± 0.055 | 0.833 | 0.927 ± 0.096
36 | Nc1nc(N)c2nc(-c3ccccc3)c(N)nc2n1 [Triamterene] | 1.02 ± 0.42 | 0.902 ± 0.0063 | 0.75 | 0.935 ± 0.046
37 | CC(C)OC(=O)CCC/C=C\C[C@@H]1[C@@H](CC[C@@H](O)CCc2ccccc2)[C@H](O)C[C@@H]1O [Latanoprost] | 1.02 ± 0.44 | 1.05 ± 0.014 | 0.833 | 1.02 ± 0.013
38 | Nc1ccc(C(=O)NCC(=O)O)cc1 [Aminohippuric acid] | 0.88 ± 0.41 | 0.993 ± 0.03 | 0.917 | 0.991 ± 0.018

Row | Compound | glomerular separation [1] | glomerular width [2] | fraction of imaged embryos annotated as normal kidney [3] | pronephric angle neck segment [4]
39 | CN[C@@H]1[C@H](O[C@H]2[C@H](O[C@H]3[C@H](O)[C@@H](O)[C@H](N=C(N)N)[C@@H](O)[C@@H]3N=C(N)N)O[C@@H](C)[C@]2(O)C=O)O[C@@H](CO)[C@H](O)[C@H]1O [Streptomycin sulfate] | 0.691 ± 0.22 | 1.08 ± 0.098 | 0.917 | 0.959 ± 0.043
40 | Cc1ccccc1OCC(O)CO (centres undefined) [Mephenesin] | 1.06 ± 0.57 | 1.01 ± 0.012 | 0.917 | 0.993 ± 0.033
41 | O=C1CCc2ccc(OCCCCN3CCN(c4cccc(Cl)c4Cl)CC3)cc2N1 [Aripiprazole] | 0.976 ± 0.16 | 0.888 ± 0.06 | 1 | 1.08 ± 0.033
42 | CSc1ccc2c(c1)C(N1CCN(C)CC1)Cc1ccccc1S2 (centres undefined) [Methiothepin maleate] | 1.06 ± 0.38 | 1.01 ± 0.045 | 0.833 | 0.976 ± 0.034
43 | Nc1cc(-c2ccncc2)c[nH]c1=O [Amrinone] | 0.609 ± 0.23 | 1.01 ± 0.036 | 0.917 | 0.969 ± 0.014
44 | OCCN1CCN(CC/C=C2/c3ccccc3Sc3ccc(Cl)cc32)CC1 [Zuclopenthixol dihydrochloride] | 1.17 ± 0.21 | 0.97247 ± 0.0005 | 0.833 | 1.01 ± 0.039
45 | COc1ccccc1OCCNCC(O)COc1cccc2[nH]c3ccccc3c12 (centres undefined) [Carvedilol] | 1.02 ± 0.41 | 1.048 ± 0.0037 | 0.8 | 0.958 ± 0.019
46 | CC(COc1ccccc1)NC(C)C(O)c1ccc(O)cc1 (centres undefined) [Isoxsuprine hydrochloride] | 1.07 ± 0.26 | 1.08 ± 0.024 | 1 | 0.928 ± 0.029
47 | C[C@@H]1CN(c2c(F)c(N)c3c(=O)c(C(=O)O)cn(C4CC4)c3c2F)C[C@H](C)N1 [Sparfloxacin] | 0.812 ± 0.23 | 0.92 ± 0.019 | 1 | 1.04 ± 0.024
48 | COc1cc2nc(N3CCN(C(=O)C4CCCO4)CC3)nc(N)c2cc1OC (centres undefined) [Terazosin hydrochloride] | 0.764 ± 0.26 | 1.04 ± 0.027 | 0.833 | 0.9878 ± 0.0069
49 | O=C1c2c(O)ccc(O)c2C(=O)c2c(NCCNCCO)ccc(NCCNCCO)c21 [Mitoxantrone dihydrochloride] | 1.13 ± 0.46 | 1.03 ± 0.063 | 0.667 | 1.07 ± 0.1
50 | CN1CCC(OC(c2ccccc2)c2ccccc2)CC1 [Diphenylpyraline hydrochloride] | 1.02 ± 0.24 | 1.07 ± 0.053 | 1 | 0.963 ± 0.035
51 | CN1CCC(=C2c3ccccc3CC(=O)c3sccc32)CC1 [Ketotifen fumarate] | 0.991 ± 0.29 | 1.06 ± 0.027 | 0.833 | 0.948 ± 0.013
52 | Nc1ccn([C@@H]2O[C@H](CO)[C@@H](O)[C@@H]2O)c(=O)n1 [Cytarabine] | 0.773 ± 0.16 | 1.06 ± 0.016 | 0.917 | 0.998 ± 0.015
53 | O=C1OC(CN2CCOCC2)CN1/N=C/c1ccc([N+](=O)[O-])o1 (centres undefined) [Furaltadone hydrochloride] | 0.859 ± 0.33 | 1.1 ± 0.021 | 0.75 | 0.995 ± 0.015
54 | O=C1NCC2(CCN(CCc3ccccc3)CC2)O1 [Fenspiride hydrochloride] | 1.24 ± 0.7 | 0.944 ± 0.024 | 0.833 | 1.09 ± 0.038
55 | Cc1cc(C)nc(NS(=O)(=O)c2ccc(N)cc2)n1 [Sulfamethazine sodium salt] | 1.11 ± 0.43 | 1.08 ± 0.048 | 0.917 | 1.01 ± 0.031
56 | CN1C2CCCC1CC(NC(=O)c1nn(C)c3ccccc13)C2 (centres undefined) [Granisetron] | 0.791 ± 0.23 | 0.98 ± 0.024 | 0.917 | 1.04 ± 0.015
